The source of these data is PubChem BioAssay (NCATS).

Inconclusive results are not listed. The source made the active and inactive calls. Calls come from the whole dose curve; as a rule, active = well fitted curve in either direction with a large enough effect (not every such curve was filed as active); inconclusive = small, poorly fitted or top-dose-only effect, or another doubt; inactive = flat fitted curve, though single readings scatter.
% is set by controls: 0 for no effect and ±100 for the full control effect.

A short description of one assay: NFAT Signaling Pathway (AID 444).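 Note: carbachol stimulus at about its EC50 of 1 µM final.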 As to conditions: Jurkat NFAT-bla M1, carbachol, beta-lactamase ratio, 5 h; at 7.69 µM (top of the series) unless noted. In outline: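 Read-out: CCF4 FRET ratio (460 nm/530 nm) after 1 h RT dye loading, used for %activity and AC50 from titration series. Cells: Jurkat NFAT-β-lactamase/M1 line, treated with compound plus 1 uM carbachol for 5 h, 37 °C.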
`Cc1noc(C)c1C(=O)N1CCC2(CC1)CN(c1cccc(-c3ccccc3)c1)C2`: the activity change, negative = inhibition was 5.64% (inactive).

Take `O=C1c2ccccc2[C@@H]([C@@H]2c3ccccc3C(=O)c3cc(Br)ccc32)c2ccc(Br)cc21`: the activity change, negative = inhibition is -5.27% (inactive).

`O=C(O)c1ccccc1-c1ccccc1C(=O)c1ccccc1`: the activity change, negative = inhibition was 5.49% (inactive).

With `N[C@@H](CSCc1ccccc1)C(=O)O`, the activity change, negative = inhibition is 3.49% (inactive).

For `O=C1c2ccccc2C(=O)c2c(Nc3cc4c5c(ccc6c7ccc8c9c(cc(Nc%10cccc%11c%10C(=O)c%10ccccc%10C%11=O)c(c3c56)c97)-c3ccccc3C8=O)C(=O)c3ccccc3-4)cccc21`, the activity change, negative = inhibition is 22.7% (inactive).

For the molecule `O=S(=O)(O)c1ccc(NN(c2c(O)ccc3ccccc23)S(=O)(=O)O)cc1`, the activity change, negative = inhibition is -1.45% (inactive).

In the case of `O=S(=O)(O)c1ccc(-c2nnc(-c3ccccn3)nc2-c2ccc(S(=O)(=O)O)o2)o1`, the activity change, negative = inhibition is 3.88% (inactive).

Turning to `COc1ccc(C(=O)N2CCC3(CC2)CN(c2ccccc2)C3)cc1`, the activity change, negative = inhibition was 5.84% (inactive).

In the case of `C[C@@H]1CCCC(CC(=O)O)(CC(=O)O)C1`, the activity change, negative = inhibition was -0.409% (inactive).

In the case of `CN(C)c1ccc(C(c2ccc(N(C)C)cc2)c2ccc([N+](=O)[O-])cc2)cc1`, the activity change, negative = inhibition was -16.6% (inactive).

Take `O=C(O)C1C(C(=O)O)C(C(=O)O)C1C(=O)O` (stereo not drawn): the activity change, negative = inhibition was -1.31% (inactive).

Turning to `Nc1nc(C(=O)O)c(N=Nc2ccccc2)c(=O)[nH]1`, the activity change, negative = inhibition was -22.9% (inactive).

With `S=c1nc(-c2nc(=S)[nH]c3c2CCCCCCCCCC3)c2c([nH]1)CCCCCCCCCC2`, the activity change, negative = inhibition is 15.1% (inactive).

Consider `CN(C)CCCN=C(N)N`, for which the activity change, negative = inhibition was 4.78% (inactive).

As for `N#CCCn1c(=O)c(-c2cc(F)cc(F)c2)nc2cnc(Oc3cccc(Cl)c3)nc21`, the activity change, negative = inhibition was -4.95% (inactive).

As to `O=C(O)c1cc(C(=O)O)cc(N2C(=O)c3ccccc3C2=O)c1`, the activity change, negative = inhibition is 6.56% (inactive).

Consider `O=S(=O)(O)c1cc(S(=O)(=O)O)c2c(N=Nc3cccc4ccccc34)c(O)ccc2c1`, for which the activity change, negative = inhibition is 21.1% (inactive).

Consider `C#CCOC(=O)[C@H](N)CC(N)=O`, for which the activity change, negative = inhibition is 13.9% (inactive).

As to `Cc1ccc(N=Nc2c(O)ccc3cc(S(=O)(=O)O)ccc23)cc1`, the activity change, negative = inhibition was -0.401% (inactive).

On to `Cc1ccc(N=Nc2c(O)c(S(=O)(=O)O)cc3cc(S(=O)(=O)O)ccc23)c(C)c1`, for which the activity change, negative = inhibition is 10.1% (inactive).

For `CN(Cc1cc(Br)cc(Br)c1O)Cc1c(O)ccc2ccccc12`, the activity change, negative = inhibition was -25.5% (inactive).

Take `O=C(O)CC(CC(=O)O)C(=O)O`: the activity change, negative = inhibition was 8.83% (inactive).

Take `O=S(=O)(O)c1cc(O)c2c(O)c(N=Nc3cccc4ccccc34)c(S(=O)(=O)O)cc2c1`: the activity change, negative = inhibition was -6.39% (inactive).

For the molecule `COCCn1c(=O)c(-c2ccc(OC)cc2)nc2cnc(Oc3ccccc3)nc21`, the activity change, negative = inhibition was 12.7% (inactive).

Turning to `CNS(=O)(=O)c1ccccc1C(=N)c1ccccc1`, the activity change, negative = inhibition was 1.97% (inactive).

With `C[N+]1(CCN=C=NC2CCCCC2)CCOCC1`, the activity change, negative = inhibition is -4.19% (inactive).

As to `O=S(=O)(O)c1ccc(N=Nc2ccc3c(S(=O)(=O)O)cccc3c2O)c2ccccc12`, the activity change, negative = inhibition is 9.05% (inactive).

In the case of `CN(C)CN1CSC(=S)N(CN(C)C)C1`, the activity change, negative = inhibition is 1.69% (inactive).

Consider `FC(F)(F)c1cc(NC(=S)N2c3ccccc3-n3cccc3[C@H]2c2cccnc2)cc(C(F)(F)F)c1`, for which the activity change, negative = inhibition is 16.9% (inactive).

In the case of `COc1ccc([C@@H](C)c2cc3c(cc2O)OCO3)cc1`, the activity change, negative = inhibition is -3.98% (inactive).

Take `CN(C)Cc1cc(C(C)(C)C)cc(CNC2CCCCC2)c1O`: the activity change, negative = inhibition was -20.6% (inactive).

With `O=C1OC2(c3ccc(O)cc3Oc3cc(O)ccc32)c2c1c(-c1ccccc1)c(-c1ccccc1)c(-c1ccccc1)c2-c1ccccc1`, the activity change, negative = inhibition is 5.71% (inactive).

For the molecule `O=S(=O)(O)c1ccc2c(N=Nc3c(O)ccc4ccccc34)cccc2c1`, the activity change, negative = inhibition was -11.8% (inactive).

In the case of `Nc1cc2c(nc3c4ccccc4c(N)cc3[n+]2-c2cccc3ccccc23)c2ccccc12` (tested in a mixture with another compound), the activity change, negative = inhibition was 8.58% (inactive).

`O=S(=O)(O)c1ccc2c(N=Nc3cccc4ccccc34)c(O)c(S(=O)(=O)O)cc2c1`: the activity change, negative = inhibition was -7.38% (inactive).

Regarding `S[C@@H]1CCCN(Cc2ccccc2)C1`, the activity change, negative = inhibition is -16.1% (inactive).

As to `CS(=O)(=O)c1ccc(/C=N\NC(N)=S)cc1`, the activity change, negative = inhibition is 1.52% (inactive).

For the molecule `N#CC(=NCCO)C1=C(O)c2ccccc2C1=O`, the activity change, negative = inhibition is 17.6% (inactive).

As to `Cc1ccc(CCCC(=O)O)cc1C`, the activity change, negative = inhibition is 9.24% (inactive).

Another assay in a line: Stat Signaling Pathway (AID 446).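 Note: ME-180 cervical cancer cells given 40 pM IL-6 alongside compound; SIE-controlled beta-lactamase reporter measured as 460/530 nm FRET emission ratio.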 As to conditions: ME-180 SIE beta-lactamase reporter, IL-6 stimulated, 5 h; at 7.69 µM (top of the series) unless noted. In outline: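 ME-180 SIE-bla cells; overnight plating; cpd + IL-6 40 pM, 5 h, 37 C; LiveBLAzer 2.5 h RT; 460/530 nm emission ratio. Normalized to 300 pM IL-6 and 125 nM JAK inhibitor controls.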
As for `Cc1noc(C)c1C(=O)N1CCC2(CC1)CN(c1cccc(-c3ccccc3)c1)C2`, the activity, negative = inhibition was -11.6% (inactive).

Turning to `O=C1c2ccccc2[C@@H]([C@@H]2c3ccccc3C(=O)c3cc(Br)ccc32)c2ccc(Br)cc21`, the activity, negative = inhibition is 8.23% (inactive).

Consider `O=C(O)c1ccccc1-c1ccccc1C(=O)c1ccccc1`, for which the activity, negative = inhibition was 2.8% (inactive).

For `N[C@@H](CSCc1ccccc1)C(=O)O`, the activity, negative = inhibition is -2.8% (inactive).

As to `O=C1c2ccccc2C(=O)c2c(Nc3cc4c5c(ccc6c7ccc8c9c(cc(Nc%10cccc%11c%10C(=O)c%10ccccc%10C%11=O)c(c3c56)c97)-c3ccccc3C8=O)C(=O)c3ccccc3-4)cccc21`, the activity, negative = inhibition is 11.5% (inactive).

On to `O=S(=O)(O)c1ccc(NN(c2c(O)ccc3ccccc23)S(=O)(=O)O)cc1`, for which the activity, negative = inhibition is -0.169% (inactive).

For `O=S(=O)(O)c1ccc(-c2nnc(-c3ccccn3)nc2-c2ccc(S(=O)(=O)O)o2)o1`, the activity, negative = inhibition was 2.53% (inactive).

In the case of `COc1ccc(C(=O)N2CCC3(CC2)CN(c2ccccc2)C3)cc1`, the activity, negative = inhibition is -21.3% (inactive).

For the molecule `C[C@@H]1CCCC(CC(=O)O)(CC(=O)O)C1`, the activity, negative = inhibition is 6.41% (inactive).

For the molecule `CN(C)c1ccc(C(c2ccc(N(C)C)cc2)c2ccc([N+](=O)[O-])cc2)cc1`, the activity, negative = inhibition is 14.9% (inactive).

As to `O=C(O)C1C(C(=O)O)C(C(=O)O)C1C(=O)O` (stereo not drawn), the activity, negative = inhibition was 0.791% (inactive).

Turning to `Nc1nc(C(=O)O)c(N=Nc2ccccc2)c(=O)[nH]1`, the activity, negative = inhibition is 7.24% (inactive).

Take `S=c1nc(-c2nc(=S)[nH]c3c2CCCCCCCCCC3)c2c([nH]1)CCCCCCCCCC2`: the activity, negative = inhibition was 9.8% (inactive).

As for `CN(C)CCCN=C(N)N`, the activity, negative = inhibition is 2.14% (inactive).

In the case of `N#CCCn1c(=O)c(-c2cc(F)cc(F)c2)nc2cnc(Oc3cccc(Cl)c3)nc21`, the activity, negative = inhibition was 12.5% (inactive).

For the molecule `O=C(O)c1cc(C(=O)O)cc(N2C(=O)c3ccccc3C2=O)c1`, the activity, negative = inhibition was -2.79% (inactive).

Turning to `O=S(=O)(O)c1cc(S(=O)(=O)O)c2c(N=Nc3cccc4ccccc34)c(O)ccc2c1`, the activity, negative = inhibition is 5.07% (inactive).

Regarding `C#CCOC(=O)[C@H](N)CC(N)=O`, the activity, negative = inhibition is -0.998% (inactive).

As to `Cc1ccc(N=Nc2c(O)ccc3cc(S(=O)(=O)O)ccc23)cc1`, the activity, negative = inhibition was -4.61% (inactive).

Regarding `Cc1ccc(N=Nc2c(O)c(S(=O)(=O)O)cc3cc(S(=O)(=O)O)ccc23)c(C)c1`, the activity, negative = inhibition is -2.41% (inactive).

As for `CN(Cc1cc(Br)cc(Br)c1O)Cc1c(O)ccc2ccccc12`, the activity, negative = inhibition is -8.41% (inactive).

`O=C(O)CC(CC(=O)O)C(=O)O`: the activity, negative = inhibition was 7.1% (inactive).

On to `O=S(=O)(O)c1cc(O)c2c(O)c(N=Nc3cccc4ccccc34)c(S(=O)(=O)O)cc2c1`, for which the activity, negative = inhibition is 4.42% (inactive).

Turning to `COCCn1c(=O)c(-c2ccc(OC)cc2)nc2cnc(Oc3ccccc3)nc21`, the activity, negative = inhibition is 16.5% (inactive).

`CNS(=O)(=O)c1ccccc1C(=N)c1ccccc1`: the activity, negative = inhibition is 0.878% (inactive).

Take `C[N+]1(CCN=C=NC2CCCCC2)CCOCC1`: the activity, negative = inhibition was -0.107% (inactive).

For the molecule `O=S(=O)(O)c1ccc(N=Nc2ccc3c(S(=O)(=O)O)cccc3c2O)c2ccccc12`, the activity, negative = inhibition is -4.32% (inactive).

Regarding `CN(C)CN1CSC(=S)N(CN(C)C)C1`, the activity, negative = inhibition was 0.0184% (inactive).

`FC(F)(F)c1cc(NC(=S)N2c3ccccc3-n3cccc3[C@H]2c2cccnc2)cc(C(F)(F)F)c1`: the activity, negative = inhibition was -5.05% (inactive).

As for `COc1ccc([C@@H](C)c2cc3c(cc2O)OCO3)cc1`, the activity, negative = inhibition is 4.36% (inactive).

On to `CN(C)Cc1cc(C(C)(C)C)cc(CNC2CCCCC2)c1O`, for which the activity, negative = inhibition was 7.16% (inactive).

For the molecule `O=C1OC2(c3ccc(O)cc3Oc3cc(O)ccc32)c2c1c(-c1ccccc1)c(-c1ccccc1)c(-c1ccccc1)c2-c1ccccc1`, the activity, negative = inhibition is -17.7% (inactive).

As for `O=S(=O)(O)c1ccc2c(N=Nc3c(O)ccc4ccccc34)cccc2c1`, the activity, negative = inhibition was -5.48% (inactive).

With `Nc1cc2c(nc3c4ccccc4c(N)cc3[n+]2-c2cccc3ccccc23)c2ccccc12` (tested in a mixture with another compound), the activity, negative = inhibition was 6.04% (inactive).

In the case of `O=S(=O)(O)c1ccc2c(N=Nc3cccc4ccccc34)c(O)c(S(=O)(=O)O)cc2c1`, the activity, negative = inhibition was -0.528% (inactive).

In the case of `S[C@@H]1CCCN(Cc2ccccc2)C1`, the activity, negative = inhibition is 2.98% (inactive).

Regarding `CS(=O)(=O)c1ccc(/C=N\NC(N)=S)cc1`, the activity, negative = inhibition is -2.81% (inactive).

As for `N#CC(=NCCO)C1=C(O)c2ccccc2C1=O`, the activity, negative = inhibition is 10.7% (inactive).

For the molecule `Cc1ccc(CCCC(=O)O)cc1C`, the activity, negative = inhibition was 3.42% (inactive).
